Structures are written as SMILES.

Usually Inhibition stands for the percentage by which the read-out fell short of the control. Lower therefore signals little suppression.

In this test the test system is HepG2. Description: GSK_TCMDC: Percent inhibition of human HepG2 cell line. Test compounds present at 10uM. It is filed as functional.
`Cc1cc(C(=O)CN2C(=O)NC3(CCOc4ccccc43)C2=O)c(C)n1Cc1ccc(F)cc1` (centres undefined) had an Inhibition of 1%.

With `N#Cc1cccc(NC(=O)Nc2ccc(-c3ccc(-c4nc5cc(C(F)(F)F)ccc5[nH]4)cc3)cc2)c1`, the Inhibition came to 51%.

`COCCNC(=O)C(CNC(=O)c1ccc2c(c1)OCO2)NC(=O)c1ccc(-c2ccccc2)cc1` (centres undefined) gave an Inhibition of 14%.

Molecule `COc1cc(Nc2nccc(-c3c(-c4cccc(NC(=O)c5c(F)cccc5F)c4)nn4ncccc34)n2)cc(OC)c1OC` registered an Inhibition of 96%.

`N#Cc1cccc(C(=O)NC2CCN(CCCCCNC(=O)/C=C/c3ccc(Cl)c(Cl)c3)CC2)c1` displayed an Inhibition of 11%.

`CC(C)CCn1c(Sc2ccc([N+](=O)[O-])cc2C(F)(F)F)nnc1-c1ccccc1Cl`: the Inhibition turned out to be 0%.

Molecule `CCc1ccc(-n2c(NC(=O)c3ccccc3)nc3ccc(S(=O)(=O)NC(C)C(C)C)cc32)cc1` (centres undefined) displayed an Inhibition of 48%.

In turn, `COc1cc(Nc2ccnc3ccc(C(F)(F)F)cc23)ccc1OCCCc1ccccc1` yielded an Inhibition of 11%.

With `COc1ccc2c(NN=CC=Cc3ccccc3)ccnc2c1`, the Inhibition turned out to be 9%.

In turn, `CO/C(=C\C=C\c1cc2cc(Cl)c(Cl)cc2[nH]1)C(=O)NCCCN1CCN(Cc2ccccc2)CC1` gave an Inhibition of 45%.

Regarding `COCCCNc1sc(S(=O)(=O)c2ccccc2)nc1S(=O)(=O)c1ccc(C)cc1`, the Inhibition turned out to be 7%.

Turning to `CC(C)CNCc1cccc(-c2ccc(CN(CCCN3CCN(C)CC3)C(=O)CCC3CCCC3)cc2)c1.O=C(O)C(F)(F)F`, the Inhibition came to 82%.

In turn, `O=c1ccccn1CCCC1CCCCN1` (centres undefined) showed an Inhibition of 0%.

The molecule `CCc1ccc(NC(=O)C=NNC(=N)N)cc1.O=S(=O)(O)O` displayed an Inhibition of 13%.

For the origin of these results see ChEMBL document CHEMBL1157539, “Thousands of chemical starting points for antimalarial lead identification” (Nature, 2010).
